Compound activity deposited in PubChem by National Center for Advancing Translational Sciences (NCATS).
Compounds with a hit are over-represented: about 2.1% of the library has one in this group of screens.
uPA generation: inhibitors of cell surface uPA generation. cell surface uPA generation assay, qHTS. Potency, µM (titrated, usually from 38.3 µM), inactives show top-dose activity change, negative = inhibition, most hits filed as inhibitors. actives 0.31% (n = 330,000). AID 540303; active = well fitted inhibition curve with a large enough effect; inconclusive = small, poorly fitted or top-dose-only effect; inactive = no such curve, though single readings can be large or run the other way; tested in mouse RAW 264.7 cells; also: potency is read from the fitted curve at half-maximal effect; % is scaled to controls: 0 for no effect and ±100 for the full control effect; nearly all actives have a fitted effect of over 55% in size
B2AR arrestin: recruits beta-arrestin to the human beta2-adrenergic receptor; P07550; beta-arrestin recruitment to beta2AR, cell-based reporter; Potency, µM (doses to about 46.1 µM), without a hit: top-dose activation, actives largely listed as activators; actives 0.02% (n = 330,000);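 also: potency is read from the fitted curve at half-maximal effect; 0% = DMSO controls and full agonism = EC100 isoproterenol or metaproterenol; nearly all actives have a fitted effect of over 65% in size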
Target sequence (P07550 whole entry, looked up): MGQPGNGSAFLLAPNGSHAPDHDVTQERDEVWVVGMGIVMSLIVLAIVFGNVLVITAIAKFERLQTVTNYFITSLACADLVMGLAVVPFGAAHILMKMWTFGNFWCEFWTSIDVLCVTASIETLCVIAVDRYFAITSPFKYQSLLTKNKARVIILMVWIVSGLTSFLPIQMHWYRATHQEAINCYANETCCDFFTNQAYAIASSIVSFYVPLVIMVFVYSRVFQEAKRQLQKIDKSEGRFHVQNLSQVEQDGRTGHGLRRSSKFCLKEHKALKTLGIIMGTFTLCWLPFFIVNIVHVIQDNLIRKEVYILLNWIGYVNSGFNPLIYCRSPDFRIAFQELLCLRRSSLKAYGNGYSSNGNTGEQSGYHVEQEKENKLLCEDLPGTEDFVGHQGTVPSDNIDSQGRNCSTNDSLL
Mito fusion yeast: mitochondrial division inhibition or fusion activation. S. cerevisiae fusion-defective mutant growth rescue, CellTiterGlo 48 h. AID 485298. Potency, µM (highest dose often 46.1 µM), without a hit: top-dose growth rescue (activation), usual class: activators. actives 0.23% (n = 320,000); also: potency is read from the fitted curve at half-maximal effect; % of control where 0% means no effect; nearly all actives have a fitted effect of over 45% in size
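Growth-rescue viability read-out: after 48 h at the non-permissive 37C in glycerol/ethanol YPEG, yeast mitochondrial fusion mutants are measured by CellTiterGlo luminescence; compounds (23 nl pinned per well) restoring growth score as division inhibitors or fusion activators.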
ClpP mod: qHTS Assay for Activators of ClpP. actives 1.9% (n = 340,000). purified B. subtilis ClpP, FRET peptide cleavage, 20 min. ATP-dependent Clp protease proteolytic subunit (Bacillus subtilis (strain 168)), P80244. AID 651965, 2013. Potency, µM (titrated, usually from 57.5 µM), for the others: top-dose activity change, negative = active; active = well fitted falling curve with a large enough effect; inconclusive = small, poorly fitted or top-dose-only effect; inactive = no such curve, though single readings can be large or run the other way; also: potency is read from the fitted curve at half-maximal effect; the source files actives as falling curves though it sought activators and does not explain the sign; nearly all actives have a fitted effect of over 65% in size
Target sequence (P80244 whole entry, looked up): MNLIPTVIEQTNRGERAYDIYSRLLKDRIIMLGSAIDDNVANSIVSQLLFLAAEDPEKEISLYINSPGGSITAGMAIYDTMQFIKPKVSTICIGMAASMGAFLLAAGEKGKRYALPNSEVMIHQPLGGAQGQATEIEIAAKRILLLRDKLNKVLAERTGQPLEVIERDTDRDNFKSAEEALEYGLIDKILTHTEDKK
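Buffer: 100 mM Tris/HCl pH8, 100 mM KCl, 0.05% low protease BSA, 2.5% glycerol, 0.01% Tween-20. ClpP 10 microg/mL final; 20 min RT; delta FRET normalized to ADEP and DMSO controls.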
p53 reactivation: mutant p53 re-activation in reporter cells; H1299 p53-A138V BP100-luciferase reporter, luminescence, 24 h; Potency, µM (series often up to 92.2 µM), for the others: at the highest dose activity change, positive = activation, most hits filed as activators; actives 0.063% (n = 320,000); also: potency is read from the fitted curve at half-maximal effect; % of control where 0% means no effect; nearly all actives have a fitted effect of over 45% in size
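H1299 (p53-null), stable ts p53-A138V + BP100-Luc; 1000 cells/well, Opti-MEM/10% FBS; cpd 4 pt, 1:5; 24 h, 37 deg C, 5% CO2; detection reagent 10 min RT; luminescence.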
Giardia kill: Giardia lamblia killing; Giardia lamblia trophozoite viability; activity change, % at 7.66 µM, hits read low; actives 0.15% (n = 340,000); in the data active = activity change below about -80%; inconclusive = between about -30% and that limit;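 also: parasites exposed to compound for two days anaerobically before the ATP read; % is scaled to controls: 0 for no effect and ±100 for the full control effect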
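Anaerobic 48 hrs incubation at 37 deg C of 100 trophozoites/well with test compounds; ATPLite 1-Step luminescence, 15-30 min RT, reports cellular ATP as viability.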
An asterisk follows results filed as active; u = inconclusive; x = no result given. Unless noted, calls follow the shape of the dose curve; as a rule, active = well fitted curve in the direction sought with a large enough effect; inconclusive = small, poorly fitted or top-dose-only effect, or another doubt; inactive = no such curve, though single readings can be large; an effect the other way counts as inactive or inconclusive.

SMILES	uPA generation	B2AR arrestin	Mito fusion yeast	ClpP mod	p53 reactivation	Giardia kill
COCc1cc(=O)n2[nH]c(-c3ccccc3)cc2n1	1.2%	0.4%	1.8%	25.1µM*	u	-19.1
O=[N+]([O-])c1ccc(S(=O)(=O)CC(CN2CCCCC2)N2CCCCC2)cc1 (centres undefined)	u	-0.6%	16.4%	2.9%	2.4%	8.7
O=C(O)CSc1nc2ccc(Cl)cc2[nH]1	-9.2%	0.0%	3.1%	25.1µM*	6.9%	15.3
CCCc1cc(=O)oc2c(C)c3c(cc12)CN(CCc1ccc(Cl)cc1)CO3	x	x	x	3.9%	x	x
CCC(=O)Nc1cccc(C(=O)/C=C/c2cccs2)c1	u	-0.7%	u	-1.8%	12.7%	-29.9
CCCC(=O)N1CCN(c2ccc(NC(=O)c3ccc([N+](=O)[O-])o3)cc2)CC1	-13.4%	0.2%	-1.7%	x	-14.5%	-81.6*
O=C1CCC/C(=N\NC(=O)c2ccc(COc3ccccc3-c3ccccc3)cc2)C1	11.6%	-0.1%	-2.6%	-1.6%	-3.4%	12.4
CCCCn1c(=O)nc2n(-c3ccccc3)c3ccccc3cc-2c1=O	x	-3.0%	6.9%	25.1µM*	-5.5%	-1.3
CCOC(=O)c1c(-c2ccc(-c3ccccc3)cc2)csc1NC(=O)c1cccc(N2C(=O)CCC2=O)c1	-2.5%	0.2%	-0.3%	15.8µM*	-7.8%	8.9
CN(C)CCNC(=O)/C(=C/c1ccc(-c2ccc(Cl)cc2)o1)NC(=O)c1ccccc1	7.1%	-0.4%	-8.4%	15.8µM*	-18.5%	-8.0
O=C(O)C1CCN(c2nc(-c3ccccc3)nc3c2oc2ccccc23)CC1	-7.7%	-1.4%	17.3%	-22.1%	7.8%	3.7
COc1ccc2nc3sc(C(=O)N4CCN(c5ccc(F)cc5)CC4)cc3cc2c1	x	x	x	-1.3%	x	x
OC(COc1ccccc1)CN1CCCCC1 (centres undefined)	2.2%	x	x	31.6µM*	x	9.6
Cc1cccc(-c2cc3nc4c(c(N5CCOCC5)n3n2)CCCC4)c1	-9.2%	0.0%	16.7%	u	u	-27.6
Cc1ccc(NC(=O)/C=C/c2ccco2)cc1S(=O)(=O)N1CCCCCC1	0.891µM*	x	x	-3.4%	x	-6.9
O=C(c1cccc([N+](=O)[O-])c1)N1c2nc(-c3ccco3)nn2C2(CCCCC2)[C@@H]2CCCC[C@@H]21	x	x	x	-0.5%	x	x
CCOc1cc(C#N)c(NC(=O)Cn2nnc(-c3ccc(C)cc3)n2)cc1OCC	x	x	x	-1.0%	x	x
NS(=O)(=O)c1ccc(CCNC(=O)C2CCCCN2S(=O)(=O)c2ccccc2)cc1 (centres undefined)	0.5%	11.1%	-3.4%	0.1%	8.7%	3.7
Cc1cccn2c(=O)nc(SCC(=O)N3CC(C)OC(C)C3)nc12 (centres undefined)	-0.9%	0.2%	-0.6%	31.6µM*	-3.2%	-0.4
COc1cccc2sc(N(Cc3cccnc3)C(=O)c3ccc4c(c3)OCCO4)nc12	x	x	x	70.1%	x	x
CCC(=O)N(Cc1ccc(C)cc1)Cc1cc2cc3c(cc2[nH]c1=O)OCO3	x	-0.1%	-0.3%	31.6µM*	-1.9%	12.8
Cc1csc2nc(COC(=O)c3cccc(NC(=O)COc4ccccc4Cl)c3)cc(=O)n12	x	x	x	0.9%	x	x
COc1cc(Cl)c(C)cc1NC(=O)CNC(=O)Cn1ccc2ccccc2c1=O	x	x	x	-6.8%	x	x
Cn1c(/C(C#N)=C(\O)c2ccc([N+](=O)[O-])s2)nc2ccccc21	-1.4%	2.4%	-2.8%	x	4.7%	-86.1*
COc1cc(CN2CCN(CCc3ccccc3)C(CCO)C2)cc(OC)c1 (centres undefined)	1.4%	-0.8%	3.6%	31.6µM*	4.9%	5.2
SMILES	uPA generation	B2AR arrestin	Mito fusion yeast	ClpP mod	p53 reactivation	Giardia kill
Cc1sc(N)nc1-c1ccccc1	-0.9%	-0.3%	-5.8%	-0.5%	-0.7%	-11.6
CCCC(=O)Nc1ccccc1OCc1cc(=O)n2cc(C)ccc2n1	x	x	x	28.2µM*	x	x
CCOC(=O)c1ccccc1NC(=O)Cn1c(=O)n(CCCC(=O)NCc2ccc3c(c2)OCO3)c(=O)c2ccccc21	x	x	x	-3.2%	x	x
Cc1cc(N/N=C/c2ccc([N+](=O)[O-])o2)nc2ccccc12	-6.7%	0.1%	2.8%	x	14.2%	-82.3*
COc1ccc(N2CCc3c(C)nc4c(OC)cccc4c32)cc1	-17.6%	-1.0%	3.8%	-4.2%	27.7%	4.7
Cc1cccc(CSc2ncc(Cl)c(C(=O)Nc3sc4c(c3C#N)CCCC4)n2)c1	x	x	x	0.9%	x	x
CCCCOc1ccc(Cn2c(=O)oc3ccc(C)cc32)cc1	x	x	x	-2.5%	x	x
